Assay results: PubChem BioAssay AID624351 (Southern Research Specialized Biocontainment Screening …, 2012)
About 1,400 (58%) of roughly 2,400 compounds were called active.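 The calls were made as follows: active = inhibition of 30% or more at any tested dose; inconclusive = primary hits over the limit that were never retested; inactive = the rest.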 So high a share suggests a set chosen from earlier hits. This is one part of the list.

Experiment: ADP Hunter readout inhibition without MgcRacGAP – biochemical, coupled enzyme counter-screen, artefact control for MgcRacGAP inhibitor project, dose response (AID 624351);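 also: signal is the ADP detection kit reading of free GDP without any GAP enzyme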
Conditions: fluorescence, no MgcRacGAP; series mostly up to 80 µM

Structure (SMILES) | IC50
Cc1ccc(OCCCCNC(C)(C)C)c([N+](=O)[O-])c1 | inactive
O=c1[nH][nH]cc1C=Nc1cc(Cl)ccc1O | 46 µM (active)
CCN(CC)c1ccc(S(=O)(=O)N2CCOCC2)cc1NC(=O)CN1CCN(Cc2ccccc2)CC1 | inactive
COc1ccc(NC(=O)c2ccc(NC(=O)CN3CCN(c4ccc(O)cc4)CC3)cc2)cc1 | 76.7 µM (active)
O=c1[nH][nH]cc1C=Nc1ccc(Cl)cc1Cl | inactive
CC1CCC/C(=C\c2ccc(O)cc2)C1=O (stereo not given) | 22.3 µM (active)
COc1cc(/C=N\NC(=O)CNC(=O)C2COc3ccccc3O2)ccc1O (stereo not given) | 35.8 µM (active)
Cn1c(=O)[nH]c(=O)c2c1[nH]c(=S)n2Cc1ccccc1 | 19.2 µM (active)
Cc1cccc(C=Nc2ccc3c4c(cccc24)CC3)c1O | 32.6 µM (active)
O=C1NC(=S)S/C1=C1\Sc2ccccc2N1CCCS(=O)(=O)O | inactive
CC(=O)Nc1ccc(N=Nc2ccc(O)cc2)cc1 | 24.5 µM (active)
CN(CC(=O)NCc1ccncc1)S(=O)(=O)c1ccc(Cl)cc1 | inactive
O=c1c(O)c(-c2ccc(O)cc2)oc2cc(O)cc(O)c12 | 34.5 µM (active)
CCOc1cc(CNc2ccc(N3CCCCC3)cc2)cc(Br)c1OCC(=O)NC(C)(C)C | 20.4 µM (active)
CCN(CC)S(=O)(=O)c1ccc(N/N=C/c2ccc(O)cc2O)nc1 | 29.4 µM (active)
CCN(CC)c1ccc(NC(=O)CCN2C(=O)c3ccccc3S2(=O)=O)c(C)c1 | inactive
CC(=O)C1=C(O)C(=O)N(c2ccc(O)cc2)C1c1ccccc1[N+](=O)[O-] (stereo not given) | inactive
COC(=O)CCNCCSc1nnc(-c2ccco2)n1Cc1ccccc1 | inactive
CC1CCN(S(=O)(=O)c2ccc3c(c2)C(Cl)(Cl)C(=O)N3)CC1 | inactive
Nc1ccc2[nH]c(=S)sc2c1 | inactive
Oc1ccc(-c2csc(-c3cccnc3)n2)cc1O | 11 µM (active)
COc1ccc(CN2CCC(C(N)=O)CC2)cc1OCc1ccccc1 | inactive
OCCN1CCN(C(=S)Nc2cccc(C(F)(F)F)c2)CC1 | inactive
S=C(c1ccccc1)N1CCN(c2ccccc2)CC1 | inactive
CN(C)C=NC1=NN(c2cccc(C(F)(F)F)c2)CC1 | 39.3 µM (active)
CCN(CC)c1ccc(N=Cc2ccccc2[N+](=O)[O-])cc1 | 27.2 µM (active)
O=C(CNc1ccc(Oc2ccccc2)cc1)N1CCOCC1 | inactive

Structure (SMILES) | IC50
CCOc1cc(/C=C(\C#N)C(=O)NCC2CCCO2)ccc1O (stereo not given) | 49.7 µM (active)
COc1ccc(Br)cc1CN1CCC(N2CCCC2)CC1 | inactive
Oc1ccc(/C=N/Nc2cc(N3CCOCC3)nc(N3CCOCC3)n2)cc1O | 75.5 µM (active)
COc1cc(/C=C/C(=O)OCc2cn3cc(Cl)ccc3n2)ccc1O | 36.2 µM (active)
COCCNCC(=O)Nc1nc(C)cs1 | inactive
Oc1ccc(Br)cc1C=Nc1ccc2c3c(cccc13)CC2 | 79.9 µM (active)
O=C(c1cccc(F)c1)N1CCN(C2CCCCC2)CC1 | inactive
CN1CCN(CCCNCc2cn(CCC#N)c3ccccc23)CC1 | inactive
Cc1cc(C)c(S(=O)(=O)Nc2ccc(N(C)C)cc2)c(C)c1-n1cnnn1 | 44.4 µM (active)
COc1ccc(N2CCCC2)c(NC(=O)c2ccc([N+](=O)[O-])o2)c1 | inactive
Cc1ccc(C(=O)Oc2csc(=S)n2C(=O)c2ccc(C)cc2)cc1 | inactive
COc1ccc(NCc2ccsc2)cc1 | 28.9 µM (active)
COCCNCCOCCOc1ccc(Cl)c(C)c1 | inactive
CC(C)n1cc(/C=N/Nc2ccc(Cl)c(C(=O)O)c2)c2ccccc21 | inactive
Cc1c(NC(=O)CN2CC(C)OC(C)C2)c(=O)n(-c2ccccc2)n1C (stereo not given) | inactive
O=C(Nc1ccc(O)cc1)c1cc2ccccc2c(=O)s1 | 30.1 µM (active)
CCN(CCNCC(O)COc1ccccc1C(C)C)c1cccc(C)c1 (stereo not given) | inactive
COc1ccc(NC(=O)NS(=O)(=O)c2ccc(C)cc2)cc1OC | 25.5 µM (active)
COc1ccc(NCc2cc3cc(OC)ccc3[nH]c2=O)cc1 | inactive
CCN1CCN(C(C)C(=O)NC2CCCCC2)CC1 (stereo not given) | inactive
CCOc1cc(/C=C(\C#N)c2[nH]nc(N)c2C#N)ccc1O | 45.7 µM (active)
CC1(C)Nc2cccc3cccc(c23)N1 | 31.9 µM (active)
COc1cccc(OC)c1OCCCN1CCOCC1 | inactive
C#CCOCCOCCOCCNc1nc(N2CCN(C(=O)[C@H](CCCCN)n3cc(CN)nn3)CC2)nc(N2CCN(C(=O)[C@H](CCC(=O)O)n3cc([C@@H](N)CCCCN)nn3)CC2)n1 | inactive
CN(C)c1ccc(NS(=O)(=O)c2ccc(Cl)cc2)cc1 | 33.7 µM (active)
Cc1ccc(NC(=O)CCC(=O)N/N=C/c2ccc(O)cc2)cc1 | 51.5 µM (active)
Cc1cc(-c2ccccc2)nc(N/N=C/c2ccc(N(C)C)cc2)n1 | 80 µM (active)

Structure (SMILES) | IC50
O=C(O)C1CCN(Cc2cnn(-c3ccccc3)c2-n2cccc2)CC1 | inactive
Nc1ccc(OCc2ccco2)cc1 | 58.6 µM (active)
CCN(CC)c1ccc(Nc2nc(Cl)ncc2Br)cc1 | 49.4 µM (active)
O=c1cc(-c2ccc(O)c(O)c2)oc2cc(O)c([C@@H]3O[C@H](CO)[C@@H](O)[C@H](O)[C@H]3O)c(O)c12 | 59 µM (active)
CCN(CC)c1ccc(NC(=O)CN2C(=O)NC3(CCc4ccccc43)C2=O)cc1 (stereo not given) | 83.2 µM (active)
COc1cc(/C=C/C(=O)OCC(=O)NCCC2=CCCCC2)ccc1O | 51.8 µM (active)
CCN(Cc1ccncc1)Cc1ccc(OC)cc1OC | inactive
Oc1ccc(-c2csc(-c3cccnc3)n2)c(O)c1 | 43.4 µM (active)
O=C1/C(=C/c2ccccc2[N+](=O)[O-])COc2ccccc21 | inactive
COc1ccc(Br)cc1CN1CCN(C(=O)c2ccc(F)cc2)CC1 | inactive
Cc1ccc(NC(=O)CN(C)C2CCCCC2)cc1Cl | inactive
Brc1ccccc1OCCCCCN1CCOCC1 | inactive
Cc1ccc(/C=C/C(=O)Nc2ccc([N+](=O)[O-])c(NC(=O)/C=C/c3ccc(C)o3)c2)o1 | inactive
COc1ccc(CCNC(=O)CNCC(c2ccccc2)N(C)C)cc1OC (stereo not given) | inactive
Oc1ccc(-c2csc(Nc3ncccn3)n2)cc1 | 21.3 µM (active)
COc1ccc(N2CCN(CC(O)COC(c3ccc(F)cc3)c3ccc(F)cc3)CC2)cc1 (stereo not given) | inactive
CCOc1cc(/C=C2\CN(C)C/C(=C\c3ccc(O)c(OCC)c3)C2=O)ccc1O | 43.5 µM (active)
CC(=O)N1CCN(c2ccc(NCc3cccc(C)c3)cc2)CC1 | 7.75 µM (active)
CSc1sccc1/C=C(/C#N)C(=O)c1ccco1 | inactive
Oc1ccc(-c2csc(Nc3ccccn3)n2)c(O)c1 | 63.3 µM (active)
COc1cc(/C=N/Nc2nc3ccccc3s2)ccc1O | 67.7 µM (active)
CN(C(=S)NC(=O)C1CC1)c1ccc(O)cc1 | inactive
COc1cccc(CNc2ccc(N3CCC(C)CC3)cc2)c1OC | 6.68 µM (active)
CCN(CC)CCCNc1ccc2ncn3c4ccc(O)cc4c(=O)c1c23 | inactive
CCCS(=O)(=O)N1CCN(C2Cc3ccccc3C2)CC1 | inactive
CN(c1ccccc1)S(=O)(=O)c1cccc(C(=O)NCCc2ccc(O)c(O)c2)c1 | 71 µM (active)
Oc1ccc(NC(=S)N=Nc2c(O)[nH]c3ccccc23)cc1 | 27.5 µM (active)

Structure (SMILES) | IC50
COc1ccc(Nc2ccc3ccccc3c2)cc1 | 66.9 µM (active)
O=C(c1c(Cl)cccc1Cl)N1CCN(c2cccc3[nH]ccc23)CC1 | 50.9 µM (active)
Cc1nc2c(=O)[nH]c(=S)[nH]c2[nH]c1=O | inactive
Cc1cccc(N2C(S)=C(C#N)C(=O)NC2c2ccco2)c1 (stereo not given) | inactive
Cc1cc(C)c(OCC(O)CN2CCN(C(=O)c3ccccc3)CC2)c(C)c1 (stereo not given) | inactive
COc1ccc(OCCOCCN2CCN(C)CC2)cc1 | inactive
COc1ccc(NC(C)c2cc(Cl)ccc2O)cc1 (stereo not given) | 61.5 µM (active)
CCOc1cc(/C=N/Nc2nc(=O)[nH]nc2C)ccc1O | 43.9 µM (active)
Cc1cccc(CN2CCN(Cc3ccco3)CC2)c1 | inactive
Cc1ccc(C2CC(=O)N3CN(c4ccc(Br)cc4)CSC3=C2C#N)o1 (stereo not given) | inactive
O=C1C(=Cc2cccc(O)c2O)SC(=S)N1CCCN1CCOCC1 | inactive
COc1cc(/C=C(/NC(=O)c2ccccc2)C(=O)Nc2ccc(O)cc2)c([N+](=O)[O-])cc1OC | 58 µM (active)
C/C(=C\C(=O)c1cccnc1)Nc1ccc(O)cc1 | 13.6 µM (active)
O=C(Sc1n[nH]c(=O)[nH]c1=O)c1ccccc1 | inactive
Cc1sc2ccc3sccc3c2[n+]1C | inactive
O=C(O)c1cc(N2C(=O)C=CC2=O)cc(N2C(=O)C=CC2=O)c1 | inactive
O=c1c2cc(F)ccc2sn1-c1ccccc1 | inactive
COc1ccc(NCC(O)Cn2c(C)c(C)c3ccccc32)cc1 (stereo not given) | 66.8 µM (active)
OC(CNCC1COc2ccccc2O1)COCc1cccs1 (stereo not given) | inactive
S=c1[nH]nc(-c2cccs2)n1/N=C/c1cccs1 | 59.7 µM (active)
COc1ccccc1OCC#CCn1ccnc1 | inactive
CCS(=O)(=O)NC(C)C(c1cccs1)N1CCN(c2ccc(OC)cc2)CC1 (stereo not given) | 81.8 µM (active)
C#CCOCCOCCOCCNc1nc(N2CCN(C(=O)[C@H](CCCN=C(N)N)n3cc(C(N)[C@H](C)CC)nn3)CC2)nc(N2CCN(C(=O)[C@H](CCCN=C(N)N)n3cc(C(N)[C@@H](C)CC)nn3)CC2)n1 (stereo not given in full) | inactive
N#CC1=C(S)N(c2ccc(F)cc2)C2(CCCCC2)NC1=O | inactive
